Assay outcomes as filed in PubChem.
In the library only some 15% were active in any assay of this set; here they are far more common.
Pf growth 96h: P. falciparum growth inhibition at 96 hours. AID 504834. P. falciparum luciferase reporter growth, 96 h. actives 6.9% (n = 320,000). Potency, µM (series often up to 28.7 µM), inactives show at the top dose activity change, negative = inhibition, actives largely listed as inhibitors; also: potency is read from the fitted curve at half-maximal effect; % is scaled to controls: 0 for no effect and ±100 for the full control effect
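P. falciparum expressing integrated firefly luciferase grown in erythrocytes (2% hematocrit, 0.05% parasitemia final) with compounds for 96 hours at 37 C, 5% CO2. Growth inhibition read as loss of luminescence after adding luciferase detection reagent.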
HCV inh: HCV inhibition; Potency, µM (top dose mostly 41.8 µM), for inactives: at the highest dose activity change, negative = inhibition, most hits filed as inhibitors; Huh7.5.1 HCVcc-Cre infection, luciferase reporter, 44 h; actives 3.4% (n = 340,000); also: potency is read from the fitted curve at half-maximal effect; % is scaled to controls: 0 for no effect and ±100 for the full control effect
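Antiviral activity was scored by luciferase reporter output from cells infected with HCVcc-Cre (~0.5 moi) in presence of compound, 44 h infection period, cells seeded 1,000/well 4 h prior.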
HCMV inh: inhibitors of human cytomegalovirus | HFF cells, HCMV-luciferase reporter, 72 h; hits give low values | activity change, negative = inhibition, % at 57.5 µM | actives 4.5% (n = 410,000) | AID 1259415; in the data active = activity change below about -60%; inconclusive = no clear call, values can overlap the other calls; inactive = above about -39%; also: % is scaled to controls: 0 for no effect and ±100 for the full control effect
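Human foreskin fibroblasts infected with luciferase-reporter HCMV at MOI 1 PFU/cell, compounds at two doses. Luciferase measured 72 h post infection; normalized to buffer-only basal and Salinomycin (10uM) controls.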
Sm TGR inh: inhibitors of Schistosoma mansoni thioredoxin glutathione reductase; purified TGR, DTNB reduction, TNB absorbance 405 nm; actives 3% (n = 360,000); Potency, µM (doses to about 114 µM), for the others: top-dose activity change, negative = inhibition, most hits filed as inhibitors; also: potency is read from the fitted curve at half-maximal effect; % is scaled to controls: 0 for no effect and ±100 for the full control effect; nearly all actives have a fitted effect of over 60% in size
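Kinetic colorimetric format: TGR-catalysed, NADPH-driven DTNB reduction monitored via TNB absorbance. Enzyme dispensed at 20 nM; compound exposure 15 min at room temperature before reaction start.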
SARS PLP yeast: blocks SARS-CoV papain-like protease in a yeast assay. AID 485353. Potency, µM (highest dose often 32.9 µM), for the others: at the top dose activity, positive = growth rescue, most hits filed as activators. actives 0.19% (n = 330,000). S. cerevisiae expressing SARS-CoV PLpro, growth rescue; calls by dose curve; also: potency is read from the fitted curve at half-maximal effect; 0% is about no effect; nearly all actives have a fitted effect of over 55% in size
Pf growth 48h: inhibits P. falciparum growth in the first generation, 48 h; P. falciparum luciferase growth in erythrocytes, 48 h; Potency, µM (highest dose often 28.7 µM), for inactives: at the top dose activity change, negative = inhibition, most hits filed as inhibitors; actives 5.9% (n = 310,000); AID 504832; also: potency is read from the fitted curve at half-maximal effect; % is scaled to controls: 0 for no effect and ±100 for the full control effect
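Erythrocytes infected with P. falciparum carrying an integrated firefly luciferase reporter (2% hematocrit, 0.1% parasitemia final) were exposed to compounds in RPMI 1640 with 0.5% Albumax at 37 C, 5% CO2. Growth inhibition was scored as reduced luminescence.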
* marks the source's active call; other numbers are inactive results; ? = inconclusive; . = no result given; [ ] = remark or other dose. Unless noted, calls follow the shape of the dose curve; as a rule, active = well fitted curve in the direction sought with a large enough effect; inconclusive = small, poorly fitted or top-dose-only effect, or another doubt; inactive = no such curve, though single readings can be large; an effect the other way counts as inactive or inconclusive.

SMILES	Pf growth 96h	HCV inh	HCMV inh	Sm TGR inh	SARS PLP yeast	Pf growth 48h
Cc1cc(NC(=O)CCC(=O)N(c2ccccc2)C(C(=O)NC2CCCC2)c2ccc(F)cc2)no1 (centres undefined)	?	1.2%	-11.3	4.3%	-4.4%	-13.9%
CCOC(=O)c1sc(N)c(C(=O)OCC)c1COC(=O)C1CC(=O)N(Cc2ccco2)C1 (centres undefined)	?	12.6µM*	29.1	39.8µM*	4.6%	?
Cc1cc(=O)c2cc(Br)ccc2n1CC(=O)NCc1ccccc1	?	12.6µM*	17.4	-13.4%	0.3%	-12.1%
CC(=O)c1c(C)[nH]c(C(=O)OC(C)C(=O)Nc2ccc(C)c(S(=O)(=O)N3CCOCC3)c2)c1C (centres undefined)	5.22µM*	-6.9%	-12.5	-9.8%	-20.4%	9.28µM*
CC(C)C(NC(=O)c1c(F)cccc1F)C(=O)N1CCN(c2ncccn2)CC1 (centres undefined)	.	14.7%	0.0	.	-6.3%	.
Cc1ccc(C(C)C)c(OCC(=O)NS(=O)(=O)c2ccc(Cl)cc2)c1	0.4%	12.4%	-8.9	-14.9%	1.8%	2.1%
CCOC(=O)[C@]12CCC=C1N(Cc1ccccc1)C(=O)[C@H](CC(=O)NCC13CC4CC(CC(C4)C1)C3)C2	.	.	12.5	.	.	.
O=C(CNC(=O)C1CC1)Nc1ccc(F)c(F)c1F	.	9.0%	43.8	.	0.5%	.
O=c1[nH]c(C2CCCN(S(=O)(=O)c3ccccc3)C2)nc2c1nnn2Cc1ccccc1F (centres undefined)	10.2%	7.0%	?	-0.4%	5.2%	10.4µM*
Cc1ccc(S(=O)(=O)CCC(=O)Nc2cc(Cl)ccc2-n2cncn2)cc1	-9.3%	1.2%	-10.4	17.8µM*	2.9%	?
CCCCNC(=O)c1ccc2nc(-c3ccco3)c(-c3ccco3)nc2c1	12.6%	5.0%	6.6	7.94µM*	12.5%	-12.9%
Cc1ccc(Cc2c(-c3cccc(Cl)c3)nc3c4ccccc4ccn23)cc1	.	.	9.2	.	.	.
CCN(CC)S(=O)(=O)c1cc(NC(=O)CN2C(=O)NC(C)(c3ccccc3)C2=O)ccc1C (centres undefined)	-7.0%	-28.8%	50.8	10.0%	2.1%	-49.0%
COC(=O)c1ccc(C2c3c(-c4ccc(Br)cc4)n[nH]c3C(=O)N2c2ccc(Cl)cc2)cc1 (centres undefined)	.	.	-103.4*	-5.1%	.	.
CCCCCc1ccc(CC(=O)Nn2c(C)nc3ccccc3c2=O)cc1	7.0%	?	-68.7*	2.3%	-36.8%	.
Cc1ccccc1C(=O)Nc1nnc(S(=O)(=O)N2CCCc3ccccc32)s1	.	.	13.0	1.3%	.	.
CCOc1ccc(OCC)c(NC(=O)CN(c2ccc(OC)cc2)S(=O)(=O)c2c(C)noc2C)c1	?	?	20.9	1.3%	8.3%	13.1µM*
COc1ccc(C(=O)C[n+]2ccc3c(c2)nnn3-c2ccccc2)cc1	272.0%	?	-26.5	3.1%	0.9%	?
Cc1ccc(Cn2c(C3CCCN3c3nc(C)cs3)nc3cc(C(F)(F)F)ccc32)cc1 (centres undefined)	?	?	.	-25.0%	-24.2%	?
C/C(=N/NC(N)=S)c1cc2ccc(O)cc2oc1=O	0.828µM*	-5.6%	-22.0	-11.2%	10.8%	?
Cc1ccc(-n2nnnc2-c2cnn(-c3ccc(F)cc3)c2C(F)(F)F)cc1	?	?	-69.8*	1.9%	10.6%	?
O=C1C=CC2C3C(=O)N(c4ccccc4)C(=O)C3C1N2Cc1ccccc1 (centres undefined)	.	?	-77.9*	.	.	.
CCN1CCN(CCNC(=O)CCc2c(C)c3c(C)nn(-c4ccccc4)c3n(C)c2=O)CC1	10.6%	15.8µM*	.	-20.4%	-2.7%	?
Cc1ccc(NC(=O)c2cccc(S(=O)(=O)N3CCN(c4ccccc4)CC3)c2)nc1	?	12.6µM*	-85.2*	5.3%	-1.6%	?
O=C1C2C3C=CC(C3=C3CCCCC3)C2C(=O)N1Cc1ccccc1 (centres undefined)	?	9.3%	?	17.8µM*	-25.1%	?
SMILES	Pf growth 96h	HCV inh	HCMV inh	Sm TGR inh	SARS PLP yeast	Pf growth 48h
CN1CCN(C(=O)C(C(=O)c2ccc(F)cc2)n2ccccc2=O)CC1 (centres undefined)	2.33µM*	28.5%	11.0	3.1%	-2.2%	11.0%
C=CCN(CC=C)c1nc2ccccc2nc1C(C#N)C(=O)OC(C)C (centres undefined)	?	?	-16.1	28.2µM*	-27.2%	10.4µM*
O=C(Nc1cc(S(=O)(=O)N2CCOCC2)ccc1N1CCOCC1)c1cccc(Cl)c1	.	.	5.1	.	.	.
C=CCc1ccccc1OCc1nc2ccc(C)cc2[nH]1	.	.	-24.7	6.5%	.	.
COc1ccc(N2CCN(C(=O)C3CCN(C(=O)c4cccc(Cl)c4)CC3)CC2)cc1	7.4%	?	?	0.2%	-0.2%	-21.6%
Cc1cc(C)c(NS(=O)(=O)c2ccc(NC(=O)CCC(=O)O)cc2)c(C)c1	?	13.5%	-30.7	0.9%	1.5%	3.8%
O=c1cc(Nc2ccc3c(c2)OCCO3)[nH]c(=O)n1C1CCCCC1	36.0%	?	35.9	-6.2%	5.5%	2.08µM*
O=C1c2[nH]nc(-c3ccc(Br)cc3)c2C(c2cccc(O)c2)N1c1ccc(Cl)cc1 (centres undefined)	.	.	-105.1*	-0.3%	.	.
Cc1cc(NC(=O)CCC(=O)N(Cc2ccco2)C(C(=O)NC2CCCC2)c2ccccc2)no1 (centres undefined)	4.5%	9.5%	-27.5	-1.2%	-1.7%	?
O=C(Nc1cccnc1)c1ccc(Cl)c(Cl)c1	6.57µM*	-1.9%	-7.7	3.6%	-11.0%	?
Cc1cc(O)c(C(=O)/C=C/c2ccc(Cl)cc2)c(=O)o1	?	-7.5%	100.7	25.1µM*	-1.9%	?
CCOC(=O)c1[nH]c2ccccc2c1NC(=O)c1ccc(OC(C)C)cc1	.	.	29.1	-1.3%	.	.
O=C(CCOc1ccccc1)Nc1ccnn1C1CCN(Cc2ccc(O)cc2)CC1	23.9%	-1.0%	-16.4	39.8µM*	-0.5%	9.28µM*
Fc1cccc(NC(=S)Nc2ccc(Br)cc2)c1	?	11.3%	9.5	20µM*	-20.9%	59.1%
COc1cccc(NC(=O)Nc2nc(SC)ns2)c1	91.1%	-8.9%	?	-19.3%	-9.3%	78.2%
CC1(C)CC(=O)c2cc(C(=O)N3CCCC(C)(C)C3)c(=O)n(-c3ccccc3)c2C1	?	1.9%	-77.3*	-1.0%	-1.0%	?
CC1CCCN(S(=O)(=O)c2ccc(C(=O)NC(C)c3ccccc3)cc2)C1 (centres undefined)	1.9%	?	-9.7	-1.0%	8.8%	?
N#Cc1nc(N2CCCC2)nc(N2CCCC2)n1	-5.5%	7.08µM*	?	5.1%	-1.4%	-2.5%
